Pf growth 96h – P. falciparum growth inhibition at 96 hour, primary screen for plastid delayed-death inhibitors; P. falciparum luciferase reporter growth, 96 h; Potency, µM (titrated, usually from 28.7 µM), actives largely listed as inhibitors; AID 504834; 320,000 compounds, 6.9% hits
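Cell-based qHTS: luciferase-tagged P. falciparum in erythrocytes (2% hematocrit, 0.05% parasitemia final) incubated with compounds for 96 hours, 37 C, 5% CO2; luciferase detection reagent then added and luminescence measured.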
AMA1-RON2 inh – disrupts binding of P. falciparum AMA1 to RON2; AlphaScreen AMA1-biotinylated RON2 peptide binding; 360,000 compounds, 0.2% hits; AID 720542; Potency, µM (highest dose often 58.2 µM), actives largely listed as inhibitors; also: nearly all actives have a fitted effect of over 45% in size
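AMA1 (3D7) with his tag at 25 nM final met compounds first, then biotinylated RON2 peptide at 25 nM; detection used donor plus acceptor beads, 10 µg/mL apiece, read by AlphaScreen after 30 min at room temperature.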
Pf growth 48h – P. falciparum growth inhibition at 48 hours (one generation) | P. falciparum luciferase growth in erythrocytes, 48 h | Potency, µM (top dose mostly 28.7 µM), most hits filed as inhibitors | 310,000 compounds, 5.9% hits | AID 504832
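Compounds are pin-transferred into medium, infected erythrocytes (2% hematocrit, 0.1% parasitemia final) are added, and plates sit one parasite generation at 37 C in 5% CO2. Detection reagent is then added and luminescence measured.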
HCV inhibitor – inhibitors of hepatitis C virus infection | Huh7.5.1 HCVcc-Cre infection, luciferase reporter, 44 h | Potency, µM (series often up to 41.8 µM), hits mostly inhibitors | 340,000 compounds, 3.4% hits | AID 651820
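A cell-based infection assay in which seeded cells (1,000 per well) receive test compound after 4 h, are inoculated with HCVcc-Cre at approximately 0.5 moi, and are incubated 44 h before luminescence detection.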
A number is an active result; 0 = inactive; ? = inconclusive; - = no result given; ! = repeats disagree; [ ] = another dose, or the depositor's remark. In the library only some 11% were active in any assay of this set; here they are far more common. Calls follow the shape of the dose curve; as a rule, active = well fitted curve in the direction sought with a large enough effect; inconclusive = small, poorly fitted or top-dose-only effect, or another doubt; inactive = no such curve, though single readings can be large; an effect the other way counts as inactive or inconclusive.

SMILES | Pf growth 96h | AMA1-RON2 inh | Pf growth 48h | HCV inhibitor
CCCCCCCNC(=O)C1(CC2CC(c3cccc(Br)c3)=NO2)CCN(C(=O)C2CCCC2)CC1 (centres undefined) | 9.3µM | 0 | 5.2µM | 0
Clc1ccc(CN2CCN(c3ncccn3)CC2)cc1 | ? | 0 | 0 | 0
CCCCCn1c(=O)c(-c2nc3ccccc3[nH]2)c(O)c2ccccc21 | 0 | 0 | ? | ?
COc1cc(C)ccc1OCCOCCOc1ccccc1Br | 2.6µM | 0 | 0 | ?
Cc1cccn2c(=O)c3cc(C(=O)NCCN4CCOCC4)c(=N)n(CCc4ccccc4)c3nc12 | 0 | 0 | 0.47µM | ?
Cc1ccc2n(n1)c(=O)c(Cc1ccccc1)c([O-])[n+]2-c1ccccc1 | 0 | 0 | 0 | 0
CC(C)CNC(=O)c1cc2nc(C3CC3)cc(C(F)(F)F)n2n1 | - | 0 | - | 7.9µM
CCN(CCNC(=O)Nc1ccc(Cl)cc1)c1ccccc1 | 0 | 0 | ? | 14µM
CN(C)CCOC(=O)C1(c2ccccc2)CCCC1 | 0 | 0 | - | 0
Cc1ccc(S(=O)(=O)N(C)c2ccc(C(=O)Nc3ccccc3C(=O)N3CCOCC3)cc2)cc1 | ? | 0 | 0 | 0
CCOc1ccc(NC(=O)CN2CCN(C(=O)c3ccco3)CC2)cc1S(=O)(=O)N1CCCC1 | 14.7µM | 0[11.6 µM] | ? | 0
CCOc1cc(C(N)=O)cc(Cl)c1OCc1ccccc1 | 0 | 0 | 0 | 13µM
CC[n+]1ccc2cc(OC)c(OC)cc2c1Cc1ccc(OC)c(OC)c1 | ? | 0 | 1.2µM | 0
O=C(Nc1ccc(S(=O)(=O)Nc2ncccn2)cc1)c1nn(Cc2ccccc2)c(=O)c2ccccc12 | ? | 0 | 1.85µM | ?
Nc1nc2cc3c(cc2cc1C(=O)NCc1ccc(F)cc1)OCO3 | - | 0 | - | -
Brc1cccc(-c2nc3cccnc3nc2-c2cccc(Br)c2)c1 | ? | 0 | 0 | 0
CCOc1ccc2[nH]c(=O)c(CN(CCN3CCCC3)C(=S)Nc3ccccc3OCC)cc2c1 | ? | 0 | 6.6µM | ?
NC(=O)CC[C@@H]1NC(=O)C(Cc2ccc(O)cc2)NC(=O)c2cc([N+](=O)[O-])cc(F)c2NCCC[C@@H](C(N)=O)NC1=O (some centres undefined) | 0 | - | 0 | 0[8.37 µM]
CCOc1ccc(-c2onc(C(F)(F)F)c2-c2cscn2)c(O)c1 | - | 0 | 4.7µM | 10µM
CCOC(=O)CSc1nc2c(sc(=S)n2-c2ccccc2OC)c(=O)n1-c1ccccc1OC | 0 | 0 | 12µM | ?
CC/C(=C\C(=O)c1cccnc1)Nc1ccc(C)c(C)c1 | ? | 0 | ? | 0
CC1CCC(N2CCN(C(=O)c3ccccc3F)CC2)CC1 (centres undefined) | 12µM | 0 | 0 | 0
Cc1ccc(-n2c(Cc3cccn3C)nnc2SCC(=O)NCc2ccco2)cc1 | 0 | 0 | 8.3µM | 0
NNC(=O)[C@@H]1C[C@@H]1c1ccccc1 | ? | 0 | 0 | 0
CCN1CCN(S(=O)(=O)c2ccc(Cl)c(C(=O)Nc3ccccc3N3CCCCC3)c2)CC1 | ? | ? | ? | 12.6µM
SMILES | Pf growth 96h | AMA1-RON2 inh | Pf growth 48h | HCV inhibitor
COc1ccc(Cc2c3cc(OC)c(OC)cc3cc[n+]2C)cc1OC | 8.3µM | 0 | ? | 0
CC(=O)N1N=C(c2c(-c3ccccc3)c3cc(Br)ccc3[nH]c2=O)CC1c1ccco1 (centres undefined) | 5.22µM | 0 | ? | ?
O=C(O)CCC(=O)N1N=C(c2c(-c3ccccc3)c3cc(Cl)ccc3[nH]c2=O)CC1c1cccs1 (centres undefined) | ? | 0 | 0 | 0
CCNc1nc(NC(C)C)nc(ON=C(C)C)n1 | ? | - | 8.3µM | 0
COc1ccc(/C(O)=C2/C(=O)C(=O)N(CCCN3CCOCC3)C2c2ccc(N(C)C)cc2)cc1 (centres undefined) | ? | 0 | 0 | 0
Cc1ccc(Nc2ccc(S(=O)(=O)N3CCOCC3)cc2[N+](=O)[O-])cc1C | ? | ? | 0 | 18µM
O=C(Cn1cncn1)c1ccc(F)cc1F | 0 | 0 | 0 | 0
CNC(=O)CSc1nnc(-c2ccco2)n1-c1cccc(C)c1C | ? | 0 | ? | 0
CCn1ccnc1CN(C)Cc1cn(C)nc1-c1ccccc1F | 9.3µM | 0 | 0 | 0
CCOc1cc(/C=C2/SC(=Nc3ccccc3)N(Cc3cccnc3)C2=O)ccc1OCC#N | 2.1µM | 0 | ? | ?
COc1cc(CNCCc2ccccc2)cc(Cl)c1OCc1ccccc1 | 0 | 0 | 8.3µM | ?
CCCC(=O)Nc1cc(-c2nn(C)c(=O)c3ccccc23)ccc1N1CCCCC1 | - | 0 | - | ?
Cc1ccc(-c2nc(CS(=O)CC(=O)NCCCN3CCN(Cc4ccccc4)CC3)c(C)o2)cc1 (centres undefined) | 6.6µM | 0 | ? | 10µM
CCCCn1c(SCC(=O)NCc2ccco2)nc2ccc(N3CCOCC3)cc2c1=O | 0 | 0 | 14.7µM | ?
CC(C)(C)C(O)CN1CCCC1 (centres undefined) | ? | 0 | 0 | 0
COc1ccc(CCNC(=O)c2cc3c(=O)n4ccccc4nc3n(Cc3ccco3)c2=N)cc1OC | 0 | 0 | 0 | 2.2µM
CN1CCN(CC2(O)CCN(S(=O)(=O)c3ccc(Cl)cc3)CC2)CC1 | 0 | 0 | ? | 0
CC1CN(C(=O)Cn2cc(S(=O)(=O)CC(=O)N(C)c3ccccc3)c3ccccc32)CC(C)O1 (centres undefined) | 13.1µM | 0 | 0 | 0
COC(=O)[C@H]1[C@@H](C)N(CCc2cc(OC)c(OC)c(OC)c2)C(=O)N[C@H]1c1ccccc1 | - | 0 | - | 22µM
Cc1cc(C(=O)N/N=C/c2cc(N=Nc3ccccc3)ccc2O)n[nH]1 | ? | 0 | ? | 22µM
Cc1ccc(C(=O)Nc2ncc(Cc3ccc(SC(F)F)cc3)s2)cc1 | 0 | 0 | 0 | 10µM
Cc1cccc(NC(=O)c2ccc(NS(=O)(=O)c3cccc4cccnc34)cc2)c1 | - | 0 | - | ?
CC(=O)c1cccc(-c2ccnc3c2CC(C(=O)Nc2ccc(C(C)C)cc2)O3)c1 (centres undefined) | - | 0 | - | -
O=C(NCCN1CCOCC1)c1c(O)nc2ccccn2c1=O | 0 | 0 | 0 | 0
Cc1cc(C)c(C(=O)Nc2ccc(Br)c(C(F)(F)F)c2)c(C)c1 | 9.3µM | 0 | 13µM | ?
SMILES | Pf growth 96h | AMA1-RON2 inh | Pf growth 48h | HCV inhibitor
CC(=O)OC1COC(n2c(O)c(N=NC(N)=S)c3ccccc32)C(OC(C)=O)C1OC(C)=O (centres undefined) | ? | 0 | 0 | 0
COC(=O)CNC(=O)COC(=O)c1ccc(Cl)nc1 | 0 | 0 | 0 | 0
CCCCNC(=O)c1c(N)n(CCCOC)c2nc3ccccc3nc12 | - | 0 | ? | ?
O=C(c1ccc(Cn2cc(Cl)c([N+](=O)[O-])n2)cc1)N1CCN(Cc2ccccc2)CC1 | 0 | 0 | 0 | 11.2µM
COC(=O)c1ccccc1NC(=O)CSc1nc2ccsc2c(=O)n1Cc1ccc(C(=O)O)cc1 | - | 0 | - | -
CCN1CCN(c2ccc(S(=O)(=O)N3CCCCC3)cc2NC(=O)Cc2c(F)cccc2Cl)CC1 | 13.1µM | 0 | ? | ?

Bioassay records: PubChem BioAssay, National Center for Advancing Translational Sciences (NCATS)
